Values joined by “and” are separate entries in the source; they are usually repeats but may differ in a detail not shown here. Identical values can stand only once. This is part of a sample that, as a whole, favours compounds with a hit. Of some 83,000 tested, about 20% had one in any assay.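 How to read the values: 0–100, growth inhibition (40 = 60% inhibited); 0, no net growth; -100 to 0, cell death (-40 = 40% of starting cells died; -100 = all dead).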 Unmarked numbers belong to inactive results. Active and inactive are the calls of the source. How the source made its calls: active means growth percent below 10; inactive means the rest.
What follows are molecules tested on MDA-MB-468 breast (assay: NCI-60 one-dose screen, 48 h (100 = growth as untreated, 0 = no growth, -100 = all killed)). Conditions: 10 µM unless noted.

SMILES	growth
C(#CCN1CCOCC1)CCCN1CCOCC1	93.6% and 110%
CO[C@H]1/C=C/O[C@@]2(C)Oc3c(C)c(O)c4c(O)c(c(/C=N/N5C(C)CN(Cc6ccccc6)CC5C)c(O)c4c3C2=O)NC(=O)/C(C)=C\C=C\[C@H](C)[C@H](O)[C@@H](C)[C@@H](O)[C@@H](C)[C@H](OC(C)=O)[C@@H]1C (stereo not given in full)	65.1%
COc1cc(/C=C/c2ccnc3ccccc23)cc(OC)c1OC	-8% (active)
COc1ccc(C2C3=C(COC3=O)N(CCO)c3cc4c(cc32)OCCO4)cc1OC (stereo not given)	-32.1% (active)
Fc1ccc(Nc2nnc(-c3ccc(Cl)cc3)o2)cc1	97.9%
[O-][n+]1ccccc1CCN(O)CCc1cccc[n+]1[O-]	110%
CC1CCN(CC(=O)Nn2c(COc3ccccc3)nc3ccccc3c2=O)CC1	50.9%
O=C(CCOCCNC(=O)COc1ccc2c(c1)OCC(c1ccc(F)cc1)C2=O)NCCCC(O)(P(=O)(O)O)P(=O)(O)O (stereo not given)	106%
CCN1CCN(CC(=O)Nc2nc3ccc(NCc4ccc(C)cc4)cc3s2)CC1	68.2%
NC(=O)C1(Nc2ccc(Br)cc2)CCCC1	101%
COc1cc(/C=N/NC(=O)Cn2c(C(C)C)nc3ccccc32)ccc1O	84.9%
Cc1cccc(Cc2cnc(NC(=O)CCc3ccc(C)o3)s2)c1	5% (active)
CCn1c(Sc2nnc(NC(=O)CCN3CCCC3)s2)nc2c1c(=O)n(C)c(=O)n2C	101%
COc1ccc(C(c2cc(OC)c(OC)c(OC)c2)N2CCN(c3ccccc3)CC2)cc1 (stereo not given)	77.2%
Brc1cccc(-n2ncc3c(Nc4ccc(-c5nnc(-c6ccccc6)o5)cc4)ncnc32)c1	101%
CCOC(=O)c1c(C)nc2ccccc2c1/C=C/c1ccc(OC)cc1	20.6%
Cc1ccc(-c2nc3nc(-c4ccc(F)cc4)nc(N4CCNCC4)c3o2)cc1	54.3%
Brc1c[n+](Cc2ccc3ccccc3c2)cn1Cc1ccc2ccccc2c1	-29.1% (active)
CCCN(CCC)c1ccc(/C=C/c2ccc3cc(OCC)ccc3n2)cc1	74.1%
Cc1c(C(=O)NO)sc2ncnc(Nc3ccc(NC(=S)Nc4ccccc4)cc3)c12	104%

SMILES	growth
Cc1ccc(C(O)C2=CC(=O)c3ccccc3C2=O)cc1 (stereo not given)	96.5%
O=S(=O)(Nc1ccc2ccccc2c1)N1CCCCC1	12.8%
O=C(N/N=C\c1cc(Cl)ccc1[N+](=O)[O-])c1ccco1	58.5%
COc1ccc(C(=O)/C=C/c2c(C(F)(F)F)nc3ccccn23)cc1OC	-59.9% (active)
O=c1[nH]c(-c2ccncc2)nc2sc3c(c12)CCCCCC3	99.2%
O=[n+]1c2ccccc2n([O-])c2cc(Cl)ccc21	-15.4% (active)
N#Cc1c(N)sc(=S)c2c1CCCC2	110%
COc1ccc2c(c1)c(CC(=O)[Se]CC#N)c(C)n2C(=O)c1ccc(Cl)cc1	-43.2% (active)
CC(c1ccccc1)N1C(=O)/C(=C/c2csc(C#N)n2)SC1=S (stereo not given)	63.5%
C=C1C(=O)O[C@H]2[C@H]1CC/C(COC(=O)NCC(C)c1ccc(CC(C)C)cc1)=C\CC[C@@]1(C)O[C@@H]21 (stereo not given in full)	-64% (active)
Cc1nc(-c2ccccc2)cc2c(O)c(C(=O)NN)[nH]c(=O)c12	116%
O=C1/C(=C/c2ccccc2[N+](=O)[O-])Oc2ccc(O)c(O)c21	37.5%
COc1cccc(-c2nn(-c3ccccc3)cc2-c2ccnc(N3CCOCC3)c2)c1	69.2%
CC12CCC3C4(C)COC(c5ccccc5Cl)OC4CCC3(C)C1CC(C1=CCOC1=O)O2 (stereo not given)	24.9%
Cc1ccc(CC#N)cc1C	104%
Cc1nc2ccccc2c(N)c1-c1cc(C)c2c(C)nc3ccccc3c2n1	-94.8% (active)
O=C(Cc1nc2cc(Cl)c(Cl)cc2nc1CC(=O)c1ccccc1)c1ccccc1	-55% (active)
Cn1c(COC(=O)NCCc2ccccn2)nc2c(N3CCOCC3)nc(Cl)nc21	-51.1% (active)
Cc1ccc(S(=O)(=O)NCCNc2nccc(-c3c(-c4ccc(O)cc4)nc4sccn34)n2)cc1	85.3%
O=c1c2cccc3c(NC4CCCCC4)ccc(c32)c2nc3ccccc3n12	-4.69% (active)
